ChEMBL document CHEMBL2218924, “A broad activity screen in support of a chemogenomic map for kinase signalling research and drug discovery” (Biochem J, 2013)

What was measured:
[1] = target: T1, Serine/threonine-protein kinase 17A (Homo sapiens) (UniProt Q9UEE5); conditions: at 10 µM
T1 sequence (whole entry): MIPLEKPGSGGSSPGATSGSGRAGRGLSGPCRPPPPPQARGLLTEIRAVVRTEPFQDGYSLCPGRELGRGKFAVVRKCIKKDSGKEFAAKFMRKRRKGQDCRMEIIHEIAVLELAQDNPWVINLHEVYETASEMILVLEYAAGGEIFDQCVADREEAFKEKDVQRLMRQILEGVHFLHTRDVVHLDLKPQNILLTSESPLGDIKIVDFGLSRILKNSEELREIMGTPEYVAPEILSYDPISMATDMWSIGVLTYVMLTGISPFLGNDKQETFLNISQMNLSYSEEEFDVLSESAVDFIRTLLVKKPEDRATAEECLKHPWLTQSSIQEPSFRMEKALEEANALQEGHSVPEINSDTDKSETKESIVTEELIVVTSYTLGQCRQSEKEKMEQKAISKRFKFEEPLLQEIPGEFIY

[2] = target: T2, Dual specificity tyrosine-phosphorylation-regulated kinase 2 (Homo sapiens) (UniProt Q92630); conditions: at 1 µM
T2 sequence (whole entry): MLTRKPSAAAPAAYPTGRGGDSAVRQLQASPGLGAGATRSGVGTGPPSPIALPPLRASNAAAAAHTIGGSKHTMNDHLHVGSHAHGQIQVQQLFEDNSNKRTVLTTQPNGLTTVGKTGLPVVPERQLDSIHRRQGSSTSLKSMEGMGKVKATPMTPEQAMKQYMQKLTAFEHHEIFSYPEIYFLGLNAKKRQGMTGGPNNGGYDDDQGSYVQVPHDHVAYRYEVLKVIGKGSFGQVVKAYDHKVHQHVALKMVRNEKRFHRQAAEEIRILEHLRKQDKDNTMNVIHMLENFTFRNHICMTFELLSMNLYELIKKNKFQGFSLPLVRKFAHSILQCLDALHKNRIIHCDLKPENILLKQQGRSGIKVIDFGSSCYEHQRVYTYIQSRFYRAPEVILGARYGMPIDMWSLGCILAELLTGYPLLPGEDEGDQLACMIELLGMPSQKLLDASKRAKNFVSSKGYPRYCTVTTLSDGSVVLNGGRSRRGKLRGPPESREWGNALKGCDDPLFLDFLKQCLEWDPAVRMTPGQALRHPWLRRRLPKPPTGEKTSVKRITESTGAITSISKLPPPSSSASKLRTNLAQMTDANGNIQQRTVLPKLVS

[3] = target: T2, Dual specificity tyrosine-phosphorylation-regulated kinase 2 (Homo sapiens); conditions: at 10 µM
[4] = target: T3, Ephrin type-A receptor 1 (Homo sapiens) (UniProt P21709); conditions: at 1 µM
T3 sequence (whole entry): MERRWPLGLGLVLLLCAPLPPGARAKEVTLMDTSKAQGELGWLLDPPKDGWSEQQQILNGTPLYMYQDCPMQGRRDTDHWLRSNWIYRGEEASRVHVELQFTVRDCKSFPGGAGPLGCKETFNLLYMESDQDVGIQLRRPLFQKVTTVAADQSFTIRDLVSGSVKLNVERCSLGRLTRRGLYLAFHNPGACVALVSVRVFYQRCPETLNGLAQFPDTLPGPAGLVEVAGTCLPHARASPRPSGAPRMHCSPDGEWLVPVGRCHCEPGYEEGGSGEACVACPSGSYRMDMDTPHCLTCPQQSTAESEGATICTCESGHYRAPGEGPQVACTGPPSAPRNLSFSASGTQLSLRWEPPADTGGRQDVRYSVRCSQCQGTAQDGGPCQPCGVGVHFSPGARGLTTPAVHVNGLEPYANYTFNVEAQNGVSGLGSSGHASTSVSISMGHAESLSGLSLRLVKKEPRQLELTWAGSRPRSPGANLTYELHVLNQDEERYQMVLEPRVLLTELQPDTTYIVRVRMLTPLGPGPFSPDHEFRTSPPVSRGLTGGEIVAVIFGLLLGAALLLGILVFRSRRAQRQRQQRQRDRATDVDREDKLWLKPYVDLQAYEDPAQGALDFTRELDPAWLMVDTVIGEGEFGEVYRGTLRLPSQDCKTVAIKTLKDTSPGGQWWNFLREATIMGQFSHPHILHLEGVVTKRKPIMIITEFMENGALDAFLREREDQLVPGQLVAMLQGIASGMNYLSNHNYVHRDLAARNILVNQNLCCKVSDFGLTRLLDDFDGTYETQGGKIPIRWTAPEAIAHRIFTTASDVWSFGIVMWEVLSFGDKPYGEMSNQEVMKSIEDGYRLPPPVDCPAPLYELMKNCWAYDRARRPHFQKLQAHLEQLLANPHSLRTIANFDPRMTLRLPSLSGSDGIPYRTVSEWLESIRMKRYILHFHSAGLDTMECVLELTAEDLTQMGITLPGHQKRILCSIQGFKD

[5] = target: T3, Ephrin type-A receptor 1 (Homo sapiens); conditions: at 10 µM
[6] = target: Ephrin type-A receptor 2 (Homo sapiens) (UniProt P29317); conditions: at 1 µM
Sequence of Ephrin type-A receptor 2 (Homo sapiens) (P29317 whole entry): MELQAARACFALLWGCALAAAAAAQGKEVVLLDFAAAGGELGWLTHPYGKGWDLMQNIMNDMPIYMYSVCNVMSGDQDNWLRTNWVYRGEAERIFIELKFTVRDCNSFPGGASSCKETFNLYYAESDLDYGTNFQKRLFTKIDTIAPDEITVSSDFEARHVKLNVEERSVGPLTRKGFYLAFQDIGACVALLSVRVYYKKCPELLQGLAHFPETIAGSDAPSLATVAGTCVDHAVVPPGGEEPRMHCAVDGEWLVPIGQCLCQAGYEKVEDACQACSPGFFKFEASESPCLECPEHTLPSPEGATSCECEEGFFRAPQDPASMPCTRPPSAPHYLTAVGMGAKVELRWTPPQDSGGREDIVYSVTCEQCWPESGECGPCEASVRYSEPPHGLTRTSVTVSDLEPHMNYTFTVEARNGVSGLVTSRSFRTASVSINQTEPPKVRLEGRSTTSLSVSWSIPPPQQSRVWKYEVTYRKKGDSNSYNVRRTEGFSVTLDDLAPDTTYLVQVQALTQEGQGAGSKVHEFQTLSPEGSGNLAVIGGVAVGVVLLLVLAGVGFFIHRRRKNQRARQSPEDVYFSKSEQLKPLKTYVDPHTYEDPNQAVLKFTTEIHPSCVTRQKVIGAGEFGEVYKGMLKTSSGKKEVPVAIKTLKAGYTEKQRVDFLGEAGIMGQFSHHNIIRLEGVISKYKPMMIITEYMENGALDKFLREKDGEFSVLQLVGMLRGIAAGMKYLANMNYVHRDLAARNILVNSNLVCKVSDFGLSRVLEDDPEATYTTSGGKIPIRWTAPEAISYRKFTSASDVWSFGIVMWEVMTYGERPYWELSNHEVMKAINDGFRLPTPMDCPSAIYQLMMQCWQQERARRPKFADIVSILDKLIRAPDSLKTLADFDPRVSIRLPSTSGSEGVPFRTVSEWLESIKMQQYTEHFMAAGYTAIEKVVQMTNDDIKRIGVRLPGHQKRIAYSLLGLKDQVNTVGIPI

[7] = target: Ephrin type-A receptor 2 (Homo sapiens) (UniProt P29317); conditions: at 10 µM
[8] = target: T4, Ephrin type-A receptor 3 (Homo sapiens) (UniProt P29320); conditions: at 1 µM
T4 sequence (whole entry): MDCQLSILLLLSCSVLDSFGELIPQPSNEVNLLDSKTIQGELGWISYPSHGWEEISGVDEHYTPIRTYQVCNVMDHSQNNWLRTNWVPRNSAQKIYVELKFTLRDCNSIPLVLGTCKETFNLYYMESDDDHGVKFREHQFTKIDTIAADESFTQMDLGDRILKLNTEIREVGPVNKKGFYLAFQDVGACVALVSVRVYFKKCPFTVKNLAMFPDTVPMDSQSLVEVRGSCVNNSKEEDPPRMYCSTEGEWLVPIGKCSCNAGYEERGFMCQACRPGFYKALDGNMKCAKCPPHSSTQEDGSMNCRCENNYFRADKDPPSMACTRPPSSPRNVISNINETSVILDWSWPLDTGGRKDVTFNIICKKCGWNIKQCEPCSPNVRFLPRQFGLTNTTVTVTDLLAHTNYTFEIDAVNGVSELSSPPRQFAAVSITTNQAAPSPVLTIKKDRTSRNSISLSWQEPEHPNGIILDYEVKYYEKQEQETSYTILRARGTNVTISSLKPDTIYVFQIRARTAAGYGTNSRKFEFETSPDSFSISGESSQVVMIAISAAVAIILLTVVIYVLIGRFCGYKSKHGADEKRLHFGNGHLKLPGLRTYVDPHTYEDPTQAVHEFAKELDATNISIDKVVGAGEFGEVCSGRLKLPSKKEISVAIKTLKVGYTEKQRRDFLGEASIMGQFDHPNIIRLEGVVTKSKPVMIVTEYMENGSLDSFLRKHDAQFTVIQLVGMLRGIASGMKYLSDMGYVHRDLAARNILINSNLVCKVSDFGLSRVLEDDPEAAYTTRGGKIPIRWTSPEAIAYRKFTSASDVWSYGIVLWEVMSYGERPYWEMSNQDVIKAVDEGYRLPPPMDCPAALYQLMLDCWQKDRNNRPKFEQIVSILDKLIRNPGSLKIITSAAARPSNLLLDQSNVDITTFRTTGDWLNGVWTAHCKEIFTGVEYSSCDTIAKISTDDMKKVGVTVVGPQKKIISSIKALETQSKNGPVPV

[9] = target: T4, Ephrin type-A receptor 3 (Homo sapiens); conditions: at 10 µM
[10] = target: Ephrin type-A receptor 4 (Homo sapiens) (UniProt P54764); conditions: at 1 µM
Sequence of Ephrin type-A receptor 4 (Homo sapiens) (P54764 whole entry): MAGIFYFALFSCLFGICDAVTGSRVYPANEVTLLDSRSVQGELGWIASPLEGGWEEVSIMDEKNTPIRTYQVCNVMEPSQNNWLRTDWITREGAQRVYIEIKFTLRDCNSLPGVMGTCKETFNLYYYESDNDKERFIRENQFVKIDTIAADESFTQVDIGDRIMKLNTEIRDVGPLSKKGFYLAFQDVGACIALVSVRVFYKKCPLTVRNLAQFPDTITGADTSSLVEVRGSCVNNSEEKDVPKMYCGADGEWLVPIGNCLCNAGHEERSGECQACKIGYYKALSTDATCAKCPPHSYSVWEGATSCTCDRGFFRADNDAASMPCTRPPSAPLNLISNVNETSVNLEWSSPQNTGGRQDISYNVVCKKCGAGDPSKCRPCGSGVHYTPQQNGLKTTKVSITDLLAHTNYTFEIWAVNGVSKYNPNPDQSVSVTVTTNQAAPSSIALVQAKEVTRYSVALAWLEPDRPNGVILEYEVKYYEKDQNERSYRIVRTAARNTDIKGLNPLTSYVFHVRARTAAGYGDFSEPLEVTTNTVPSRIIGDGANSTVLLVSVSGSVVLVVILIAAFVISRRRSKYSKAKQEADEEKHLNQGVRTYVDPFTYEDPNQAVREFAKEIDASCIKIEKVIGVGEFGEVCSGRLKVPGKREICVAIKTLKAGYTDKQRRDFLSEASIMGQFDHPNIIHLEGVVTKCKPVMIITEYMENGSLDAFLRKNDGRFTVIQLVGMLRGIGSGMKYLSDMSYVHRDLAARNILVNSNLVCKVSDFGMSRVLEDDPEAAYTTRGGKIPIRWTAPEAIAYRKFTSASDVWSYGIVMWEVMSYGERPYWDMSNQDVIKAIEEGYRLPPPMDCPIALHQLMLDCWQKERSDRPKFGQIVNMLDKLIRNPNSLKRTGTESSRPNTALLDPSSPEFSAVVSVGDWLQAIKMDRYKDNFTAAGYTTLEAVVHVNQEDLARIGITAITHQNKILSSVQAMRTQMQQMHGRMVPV

[11] = target: Ephrin type-A receptor 4 (Homo sapiens) (UniProt P54764); conditions: at 10 µM
[12] = target: Ephrin type-A receptor 5 (Homo sapiens) (UniProt P54756); conditions: at 1 µM
Sequence of Ephrin type-A receptor 5 (Homo sapiens) (P54756 whole entry): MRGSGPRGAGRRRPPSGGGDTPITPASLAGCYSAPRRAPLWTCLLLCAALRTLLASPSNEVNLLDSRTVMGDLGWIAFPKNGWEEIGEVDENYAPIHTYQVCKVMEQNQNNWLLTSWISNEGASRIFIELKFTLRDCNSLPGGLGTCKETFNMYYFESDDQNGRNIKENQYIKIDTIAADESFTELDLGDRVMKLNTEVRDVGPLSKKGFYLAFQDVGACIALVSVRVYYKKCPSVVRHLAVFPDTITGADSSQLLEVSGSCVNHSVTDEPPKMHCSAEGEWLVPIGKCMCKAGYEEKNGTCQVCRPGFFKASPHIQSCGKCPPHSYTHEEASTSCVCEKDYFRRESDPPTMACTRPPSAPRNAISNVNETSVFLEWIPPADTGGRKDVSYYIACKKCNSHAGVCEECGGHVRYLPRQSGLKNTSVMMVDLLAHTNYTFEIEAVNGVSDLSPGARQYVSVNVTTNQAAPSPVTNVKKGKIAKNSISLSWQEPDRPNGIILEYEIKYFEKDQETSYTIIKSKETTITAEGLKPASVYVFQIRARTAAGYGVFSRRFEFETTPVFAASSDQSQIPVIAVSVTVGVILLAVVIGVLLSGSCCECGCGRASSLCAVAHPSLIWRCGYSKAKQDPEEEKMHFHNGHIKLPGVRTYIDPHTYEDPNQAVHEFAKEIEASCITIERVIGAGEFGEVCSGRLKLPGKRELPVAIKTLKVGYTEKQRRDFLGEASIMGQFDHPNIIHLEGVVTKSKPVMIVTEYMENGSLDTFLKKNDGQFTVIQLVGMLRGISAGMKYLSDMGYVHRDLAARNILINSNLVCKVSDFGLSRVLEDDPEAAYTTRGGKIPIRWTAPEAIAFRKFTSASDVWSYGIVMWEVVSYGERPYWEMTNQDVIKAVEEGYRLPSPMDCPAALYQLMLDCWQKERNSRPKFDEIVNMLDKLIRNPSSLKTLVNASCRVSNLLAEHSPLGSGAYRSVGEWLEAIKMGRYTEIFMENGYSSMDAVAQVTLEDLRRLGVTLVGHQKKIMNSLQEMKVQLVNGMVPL

[13] = target: Ephrin type-A receptor 5 (Homo sapiens) (UniProt P54756); conditions: at 10 µM
[14] = target: Ephrin type-A receptor 7 (Homo sapiens) (UniProt Q15375); conditions: at 1 µM
Sequence of Ephrin type-A receptor 7 (Homo sapiens) (Q15375 28-998 limits assumed): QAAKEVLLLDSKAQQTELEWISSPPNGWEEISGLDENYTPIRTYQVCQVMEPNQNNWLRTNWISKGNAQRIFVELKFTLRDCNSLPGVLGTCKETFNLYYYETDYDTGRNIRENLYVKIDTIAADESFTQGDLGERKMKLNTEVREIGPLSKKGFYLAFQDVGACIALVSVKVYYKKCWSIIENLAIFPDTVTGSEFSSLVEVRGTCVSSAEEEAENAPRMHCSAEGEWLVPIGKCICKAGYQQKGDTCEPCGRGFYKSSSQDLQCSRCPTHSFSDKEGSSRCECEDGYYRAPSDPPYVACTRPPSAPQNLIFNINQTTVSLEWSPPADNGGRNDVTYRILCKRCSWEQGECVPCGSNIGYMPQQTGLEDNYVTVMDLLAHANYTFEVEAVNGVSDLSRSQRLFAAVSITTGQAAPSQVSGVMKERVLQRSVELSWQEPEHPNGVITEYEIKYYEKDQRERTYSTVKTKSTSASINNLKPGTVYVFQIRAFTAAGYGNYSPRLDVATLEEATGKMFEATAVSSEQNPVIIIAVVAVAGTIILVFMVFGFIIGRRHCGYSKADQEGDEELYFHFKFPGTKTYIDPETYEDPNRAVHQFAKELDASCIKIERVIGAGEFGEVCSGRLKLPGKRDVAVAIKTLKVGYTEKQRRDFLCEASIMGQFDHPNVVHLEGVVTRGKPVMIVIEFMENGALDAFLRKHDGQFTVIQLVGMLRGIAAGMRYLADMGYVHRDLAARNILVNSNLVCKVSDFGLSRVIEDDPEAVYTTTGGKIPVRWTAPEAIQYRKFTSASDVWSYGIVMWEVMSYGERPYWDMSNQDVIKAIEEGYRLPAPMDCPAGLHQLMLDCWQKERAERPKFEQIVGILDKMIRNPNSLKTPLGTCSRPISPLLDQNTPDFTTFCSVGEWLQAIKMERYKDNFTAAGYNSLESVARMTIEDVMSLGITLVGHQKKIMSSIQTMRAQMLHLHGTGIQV

[15] = target: Ephrin type-A receptor 7 (Homo sapiens) (UniProt Q15375); conditions: at 10 µM
[16] = target: T5, Ephrin type-A receptor 8 (Homo sapiens) (UniProt P29322); conditions: at 1 µM
T5 sequence (whole entry): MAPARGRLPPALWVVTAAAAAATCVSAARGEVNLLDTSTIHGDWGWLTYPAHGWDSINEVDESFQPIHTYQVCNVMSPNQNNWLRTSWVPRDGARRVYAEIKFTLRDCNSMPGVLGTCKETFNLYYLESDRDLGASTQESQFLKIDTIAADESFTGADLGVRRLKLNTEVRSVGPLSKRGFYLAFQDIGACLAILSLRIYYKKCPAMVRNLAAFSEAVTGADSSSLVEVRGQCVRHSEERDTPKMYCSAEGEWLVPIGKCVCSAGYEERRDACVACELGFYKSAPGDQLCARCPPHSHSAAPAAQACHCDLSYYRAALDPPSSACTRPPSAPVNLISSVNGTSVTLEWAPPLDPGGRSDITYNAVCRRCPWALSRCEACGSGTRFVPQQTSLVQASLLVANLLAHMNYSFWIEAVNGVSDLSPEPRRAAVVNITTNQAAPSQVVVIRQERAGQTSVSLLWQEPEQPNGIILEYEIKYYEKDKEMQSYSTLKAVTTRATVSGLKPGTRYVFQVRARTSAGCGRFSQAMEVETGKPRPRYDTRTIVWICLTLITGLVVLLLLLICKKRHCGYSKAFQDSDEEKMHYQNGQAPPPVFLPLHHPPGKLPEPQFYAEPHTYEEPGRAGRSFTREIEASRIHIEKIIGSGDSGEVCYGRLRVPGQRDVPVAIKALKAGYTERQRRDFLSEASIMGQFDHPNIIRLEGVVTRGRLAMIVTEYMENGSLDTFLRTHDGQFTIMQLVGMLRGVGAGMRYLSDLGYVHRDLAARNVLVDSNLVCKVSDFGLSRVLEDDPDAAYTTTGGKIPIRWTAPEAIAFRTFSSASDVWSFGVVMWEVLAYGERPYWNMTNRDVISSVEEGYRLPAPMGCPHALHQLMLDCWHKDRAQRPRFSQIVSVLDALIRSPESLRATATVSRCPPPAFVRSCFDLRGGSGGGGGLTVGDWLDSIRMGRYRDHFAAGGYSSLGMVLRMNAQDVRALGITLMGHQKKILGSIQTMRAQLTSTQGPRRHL

[17] = target: T5, Ephrin type-A receptor 8 (Homo sapiens); conditions: at 10 µM
[18] = target: T6, Ephrin type-B receptor 1 (Homo sapiens) (UniProt P54762); conditions: at 1 µM
T6 sequence (whole entry): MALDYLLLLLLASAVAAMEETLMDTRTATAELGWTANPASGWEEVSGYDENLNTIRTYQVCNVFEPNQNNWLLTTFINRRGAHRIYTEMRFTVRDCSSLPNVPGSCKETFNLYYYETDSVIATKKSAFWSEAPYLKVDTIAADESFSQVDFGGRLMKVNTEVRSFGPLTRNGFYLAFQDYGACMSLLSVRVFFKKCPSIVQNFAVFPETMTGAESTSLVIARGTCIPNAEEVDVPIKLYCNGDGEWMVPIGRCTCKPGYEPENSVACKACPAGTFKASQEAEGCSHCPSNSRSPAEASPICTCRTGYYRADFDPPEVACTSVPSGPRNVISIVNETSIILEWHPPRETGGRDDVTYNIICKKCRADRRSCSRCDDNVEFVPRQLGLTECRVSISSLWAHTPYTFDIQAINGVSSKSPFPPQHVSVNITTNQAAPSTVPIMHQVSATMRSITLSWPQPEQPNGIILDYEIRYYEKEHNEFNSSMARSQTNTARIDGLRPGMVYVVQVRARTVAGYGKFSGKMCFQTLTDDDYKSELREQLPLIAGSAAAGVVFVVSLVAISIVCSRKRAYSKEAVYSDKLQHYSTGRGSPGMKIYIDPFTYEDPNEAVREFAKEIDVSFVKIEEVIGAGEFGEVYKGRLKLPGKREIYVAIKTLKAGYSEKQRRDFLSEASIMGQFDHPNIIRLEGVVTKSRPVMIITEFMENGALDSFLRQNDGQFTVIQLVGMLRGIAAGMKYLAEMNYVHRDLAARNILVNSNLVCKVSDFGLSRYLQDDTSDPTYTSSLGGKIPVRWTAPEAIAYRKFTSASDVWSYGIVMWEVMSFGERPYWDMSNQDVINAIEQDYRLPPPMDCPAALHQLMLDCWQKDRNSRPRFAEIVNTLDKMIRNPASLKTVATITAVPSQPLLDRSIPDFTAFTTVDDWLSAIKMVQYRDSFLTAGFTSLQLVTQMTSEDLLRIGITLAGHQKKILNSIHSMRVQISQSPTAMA

Compound	residual activity [1]	residual activity [2]	residual activity [3]	residual activity [4]	residual activity [5]	residual activity [6]	residual activity [7]	residual activity [8]	residual activity [9]	residual activity [10]	residual activity [11]	residual activity [12]	residual activity [13]	residual activity [14]	residual activity [15]	residual activity [16]	residual activity [17]	residual activity [18]
O=C1NC(=O)c2c1c1c3ccccc3[nH]c1c1[nH]c3cc(Br)ccc3c21	4%	100%	75%	96%	86%	98%	114%	93%	86%	104%	92%	111%	91%	99%	93%	95%	88%	106%
Cn1nc2c3c(cccc31)C(=O)c1ccccc1-2	20%	91%	75%	88%	68%	92%	97%	88%	73%			110%	99%	95%	88%	94%	81%	94%
Cc1cc(Nc2nc(-c3ccccc3)nc3ccccc23)n[nH]1	14%		41%	36%	18%	75%	43%	54%	8%		73%		33%	50%	6%		68%	
N#CC(C#N)=C(N)/C(C#N)=C/c1ccc(O)cc1		85%	93%									125%	96%	91%	81%			
Ic1cccc(CSc2nnc(-c3ccncc3)o2)c1	3%	87%	60%	95%	88%	90%	91%	96%	83%	104%	103%	106%	99%	88%	81%	89%	87%	95%
Cc1cncc2cccc(S(=O)(=O)N3CCCN(C(=O)CN)C[C@H]3C)c12		91%	94%	54%	7%	92%	56%	96%	50%				83%		66%	98%	85%	75%
